# Results filed as inconclusive are left out. Active and inactive are the calls of the source. The call rests on the fitted dose curve; in most records, active means well fitted activation curve with a large enough effect in the repeat runs; inconclusive means weak or mixed curves, or effect the other way; inactive means no such curve, though single readings can be large or run the other way.
# Test: qHTS assay to identify small molecule agonists of the retinoic acid receptor (RAR) signaling pathway (AID 1159553)
# Conditions: C3RL4 RARE luciferase reporter, agonist, 6 h; series mostly up to 73.3 µM; activation: at the top concentration
# From the text: National Center for Advancing Translational Sciences [NCATS] NIH Chemical Genomics Center [NCGC] U.S. Environmental Protection Agency [EPA] National Institutes of Environmental Health Sciences [NIEHS] National Toxicology Program [NTP] Assay overview: All-trans Retinoic acid (atRA) is the potent natural metabolite of retinol and plays an important role in normal embryonic development and maintenance of cellular phenotype in adult animals. atRA is the activating ligand for the retinoic acid receptors (RARs) which form heterodimers with retinoid X receptors (RXRs) on the retinoic acid response element (RARE). Through activation of the RAR/RXRs nuclear receptors, atRA regulates the transcription of a large number of protein-coding genes and regulatory RNAs. Intracellular levels of atRA are controlled by the retinol signaling pathway (RSP) that regulates the biosynthesis and catabolism of atRA to maintain physiological levels. Chemicals that interfere with the RSP can cause abnormal intracellular levels of atRA and therefore are potential developmental toxicants. To assess compounds for the potential adverse effect on embryonic development through interfering with retinol signaling, a cell-based RARE luciferase reporter gene assay was used. C3RL4 cell line (OARSA/CFSAN/FDA, Laurel, MD) was used to screen Tox21 10K compound library for identifying activators of the RSP.
# Assay Protocol Summary: C3RL4 cells were seeded at 1,000/well in 5 uL of assay medium into white solid 1,536-well tissue culture plates (Greiner Bio-One North America Inc. Monroe, NC) using a Multidrop Combi (Thermo Scientific, Waltham, MA) dispenser. After incubation at 37 C and 5% CO2 for an overnight, 23 nL of compounds dissolved in DMSO, positive control or DMSO only were transferred by a Pintool station (Kalypsys, San Diego, CA). After 6 hr incubation at 37 C and 5% CO2, 5 uL of Amplite Luciferase reagent (AAT Bioquest Inc. Sunnyvale, CA) was added to each assay plate using a Flying Reagent Dispenser (FRD) (Aurora Discovery, San Diego, CA). Luminescence was quantified on a ViewLux plate reader (PerkinElmer, Waltham, MA) after 30 min incubation at room temperature.
# On the % scale 0 is the no-effect control and ±100 the full control effect; potency means the concentration at half of the fitted maximal effect.
SMILES,activation,Potency
CC(C)CC#N,-0.172% [at 94.8 µM] (inactive),
C[C@]12CC[C@H]3[C@@H](CCC4=CC(=O)CC[C@@]43C)[C@@H]1CC[C@@H]2C(=O)O,2.04% (inactive),
O=C1OC(c2ccc(O)c(S(=O)(=O)O)c2)(c2ccc(O)c(S(=O)(=O)O)c2)c2c(Br)c(Br)c(Br)c(Br)c21,2.02% (inactive),
O=C(Nc1ccccc1)N(Cc1ccc(Cl)cc1)C1CCCC1,-2.58% (inactive),
COc1cc2c(cc1OC)[C@@]13CCN4CC5=CCO[C@H]6CC(=O)N2[C@H]1[C@H]6[C@H]5C[C@H]43,-3.78% (inactive),
CCCCCCBr,-0.343% [at 94.8 µM] (inactive),
OC(c1ccccc1)(c1ccccc1)C1CCNCC1,-7.46% (inactive),
CCOP(=S)(OCC)Oc1nc(Cl)n(C(C)C)n1,-0.126% (inactive),
C#CCN1C(=O)COc2cc(F)c(N3C(=O)C4=C(CCCC4)C3=O)cc21,-0.335% (inactive),
CC(C1CC1)C(O)(Cn1cncn1)c1ccc(Cl)cc1 (stereo not given),-2.17% (inactive),
CC(=O)[C@H]1CC[C@H]2[C@@H]3CC[C@H]4C[C@H](O)CC[C@]4(C)[C@H]3C(=O)C[C@]12C,-5.05% (inactive),
O=[N+]([O-])c1ccc(CBr)cc1,-1.39% [at 94.8 µM] (inactive),
COP(=S)(OC)Oc1c(Cl)cc(C)cc1Cl,0.52% (inactive),
CCS(=O)(=O)CCSP(=O)(OC)OC,-4.05% (inactive),
C(CCOCC1CO1)COCC1CO1 (stereo not given),-0.241% (inactive),
C[N+](C)=CCl,0.768% (inactive),
CC(C(O)c1ccccc1)N(C)C/C=C/c1ccccc1 (stereo not given),-3.18% (inactive),
Nc1n[nH]c(N)n1,0.65% [at 94.8 µM] (inactive),
CC(COc1ccc(Oc2ccccc2)cc1)Oc1ccccn1 (stereo not given),,13.7 µM (active)
CC(C)(C)OC(=O)c1ncn2c1[C@@H]1CCCN1C(=O)c1c(Br)cccc1-2,3.32% (inactive),

SMILES,activation,Potency
CCC#N,-0.122% [at 94.8 µM] (inactive),
C=CCC1=C(C)[C@@H](OC(=O)[C@@H]2[C@@H](C=C(C)C)C2(C)C)CC1=O,-7.37% (inactive),
Clc1ccccc1N1CCNCC1,-1.44% (inactive),
C=C(C)CN(CC)c1c([N+](=O)[O-])cc(C(F)(F)F)cc1[N+](=O)[O-],0.194% (inactive),
CN1C(=S)CN=C(c2ccccc2)c2cc(Cl)ccc21,-6.66% (inactive),
CSc1ccc(C(=O)C(C)(C)N2CCOCC2)cc1,-2.24% (inactive),
ClC(Cl)C(Cl)Cl,-0.0543% [at 94.8 µM] (inactive),
Clc1cccc(N2CCNCC2)c1,-2.5% (inactive),
OC(c1ccc(F)cc1)(c1cncnc1)c1ccccc1Cl (stereo not given),-1.56% (inactive),
N#CC(CCc1ccc(Cl)cc1)(Cn1cncn1)c1ccccc1 (stereo not given),-7.03% (inactive),
c1coc(-c2nc3ccccc3[nH]2)c1,,3.86 µM (active)
CNC(=O)Oc1c(C(C)(C)C)cc(C)cc1C(C)(C)C,-1.05% (inactive),
Cc1nnc2n1-c1sc(CCC(=O)N3CCOCC3)cc1C(c1ccccc1Cl)=NC2,-3.7% (inactive),
COC(=O)c1ccccc1S(=O)(=O)NC(=O)Nc1nc(C)cc(C)n1,1.85% (inactive),
CNC(=O)Oc1ccccc1C1OCCO1,6.66% (inactive),
Nc1c(Br)cc([N+](=O)[O-])cc1[N+](=O)[O-],0.904% [at 94.8 µM] (inactive),
Cc1ncc(CNC(=O)N(CCCl)N=O)c(N)n1,2.37% (inactive),
CCOP(=S)(OCC)SCSc1ccc(Cl)cc1,-2.09% (inactive),
CC(Oc1ccc(Oc2ncc(C(F)(F)F)cc2Cl)cc1)C(=O)O (stereo not given),-3.55% (inactive),
O=C1OC(=O)C2C1C1(Cl)C(Cl)=C(Cl)C2(Cl)C1(Cl)Cl (stereo not given),0.286% [at 94.8 µM] (inactive),

# Reference: PubChem BioAssay (Tox21)
